Data: ChEMBL document CHEMBL1961873, “Compounds: GSK PKIS; Assays: Nanosyn kinase panel” (2012)

Columns and labels:
[1] = target: Protein kinase C gamma type (Homo sapiens) (UniProt P05129); settings: at 1 µM;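 also: each value is an averaged percent inhibition of the enzyme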
[2] = target: T1, Protein kinase C iota type (Homo sapiens) (UniProt P41743); settings: at 0.1 µM
T1 sequence (whole entry): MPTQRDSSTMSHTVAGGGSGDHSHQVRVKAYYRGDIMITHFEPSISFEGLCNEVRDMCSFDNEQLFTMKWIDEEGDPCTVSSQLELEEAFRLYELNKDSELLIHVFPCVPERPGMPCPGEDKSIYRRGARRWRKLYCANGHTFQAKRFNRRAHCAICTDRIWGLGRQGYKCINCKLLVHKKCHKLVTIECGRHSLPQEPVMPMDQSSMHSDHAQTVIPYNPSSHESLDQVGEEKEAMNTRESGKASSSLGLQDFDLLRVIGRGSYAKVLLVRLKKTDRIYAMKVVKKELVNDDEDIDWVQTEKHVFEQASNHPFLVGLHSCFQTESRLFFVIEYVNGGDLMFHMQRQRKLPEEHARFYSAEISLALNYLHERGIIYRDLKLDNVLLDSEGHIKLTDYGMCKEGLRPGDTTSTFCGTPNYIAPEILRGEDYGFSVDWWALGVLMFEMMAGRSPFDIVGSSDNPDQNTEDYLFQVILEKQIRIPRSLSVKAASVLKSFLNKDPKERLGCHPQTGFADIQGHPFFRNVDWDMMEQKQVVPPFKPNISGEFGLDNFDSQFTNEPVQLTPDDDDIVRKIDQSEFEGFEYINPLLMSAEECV

[3] = target: T1, Protein kinase C iota type (Homo sapiens); settings: at 1 µM
[4] = target: Protein kinase C theta type (Homo sapiens) (UniProt Q04759); settings: at 0.1 µM
Protein kinase C theta type (Homo sapiens), sequence (Q04759 whole entry, looked up): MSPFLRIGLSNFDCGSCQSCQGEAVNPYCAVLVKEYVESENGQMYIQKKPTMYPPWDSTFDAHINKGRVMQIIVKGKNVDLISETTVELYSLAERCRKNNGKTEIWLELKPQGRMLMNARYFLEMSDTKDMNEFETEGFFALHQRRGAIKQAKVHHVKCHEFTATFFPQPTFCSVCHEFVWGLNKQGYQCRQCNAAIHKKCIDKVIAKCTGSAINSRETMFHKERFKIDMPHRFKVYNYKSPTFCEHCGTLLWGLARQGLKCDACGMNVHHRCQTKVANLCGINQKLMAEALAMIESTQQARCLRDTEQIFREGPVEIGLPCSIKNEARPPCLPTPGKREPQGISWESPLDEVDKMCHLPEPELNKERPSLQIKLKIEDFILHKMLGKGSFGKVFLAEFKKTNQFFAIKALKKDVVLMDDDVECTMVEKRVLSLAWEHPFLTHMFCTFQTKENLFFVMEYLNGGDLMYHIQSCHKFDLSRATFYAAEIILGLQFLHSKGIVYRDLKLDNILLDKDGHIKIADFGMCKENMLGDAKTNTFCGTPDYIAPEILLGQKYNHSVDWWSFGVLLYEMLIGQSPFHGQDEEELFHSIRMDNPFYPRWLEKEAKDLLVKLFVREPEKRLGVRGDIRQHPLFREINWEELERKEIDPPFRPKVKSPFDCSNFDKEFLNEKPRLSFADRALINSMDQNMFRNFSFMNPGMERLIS

[5] = target: Protein kinase C theta type (Homo sapiens) (UniProt Q04759); settings: at 1 µM
[6] = target: Protein kinase C beta type (Homo sapiens) (UniProt P05771); settings: at 0.1 µM
Protein kinase C beta type (Homo sapiens), sequence (P05771 2-671 limits assumed): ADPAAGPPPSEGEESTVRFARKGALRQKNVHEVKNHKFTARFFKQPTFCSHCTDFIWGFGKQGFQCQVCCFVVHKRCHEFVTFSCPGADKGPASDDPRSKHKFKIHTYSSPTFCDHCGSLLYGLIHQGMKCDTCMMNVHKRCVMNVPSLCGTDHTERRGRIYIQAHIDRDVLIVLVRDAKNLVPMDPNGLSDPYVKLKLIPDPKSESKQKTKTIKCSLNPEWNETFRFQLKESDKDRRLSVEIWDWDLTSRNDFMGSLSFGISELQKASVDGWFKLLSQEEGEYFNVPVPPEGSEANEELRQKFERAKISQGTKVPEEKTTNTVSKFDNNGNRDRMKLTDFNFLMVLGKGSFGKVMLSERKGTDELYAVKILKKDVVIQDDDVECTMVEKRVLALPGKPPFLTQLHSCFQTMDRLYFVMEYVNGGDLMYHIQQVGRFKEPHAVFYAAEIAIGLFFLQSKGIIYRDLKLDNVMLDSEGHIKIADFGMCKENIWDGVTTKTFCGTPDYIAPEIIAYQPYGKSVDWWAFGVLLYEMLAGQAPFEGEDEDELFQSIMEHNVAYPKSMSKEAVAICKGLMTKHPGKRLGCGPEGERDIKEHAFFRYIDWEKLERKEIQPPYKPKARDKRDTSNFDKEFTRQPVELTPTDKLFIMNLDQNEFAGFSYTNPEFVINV

[7] = target: Protein kinase C beta type (Homo sapiens) (UniProt P05771); settings: at 1 µM
[8] = target: T2, Serine/threonine-protein kinase D1 (Homo sapiens) (UniProt Q15139); settings: at 0.1 µM
T2 sequence (whole entry): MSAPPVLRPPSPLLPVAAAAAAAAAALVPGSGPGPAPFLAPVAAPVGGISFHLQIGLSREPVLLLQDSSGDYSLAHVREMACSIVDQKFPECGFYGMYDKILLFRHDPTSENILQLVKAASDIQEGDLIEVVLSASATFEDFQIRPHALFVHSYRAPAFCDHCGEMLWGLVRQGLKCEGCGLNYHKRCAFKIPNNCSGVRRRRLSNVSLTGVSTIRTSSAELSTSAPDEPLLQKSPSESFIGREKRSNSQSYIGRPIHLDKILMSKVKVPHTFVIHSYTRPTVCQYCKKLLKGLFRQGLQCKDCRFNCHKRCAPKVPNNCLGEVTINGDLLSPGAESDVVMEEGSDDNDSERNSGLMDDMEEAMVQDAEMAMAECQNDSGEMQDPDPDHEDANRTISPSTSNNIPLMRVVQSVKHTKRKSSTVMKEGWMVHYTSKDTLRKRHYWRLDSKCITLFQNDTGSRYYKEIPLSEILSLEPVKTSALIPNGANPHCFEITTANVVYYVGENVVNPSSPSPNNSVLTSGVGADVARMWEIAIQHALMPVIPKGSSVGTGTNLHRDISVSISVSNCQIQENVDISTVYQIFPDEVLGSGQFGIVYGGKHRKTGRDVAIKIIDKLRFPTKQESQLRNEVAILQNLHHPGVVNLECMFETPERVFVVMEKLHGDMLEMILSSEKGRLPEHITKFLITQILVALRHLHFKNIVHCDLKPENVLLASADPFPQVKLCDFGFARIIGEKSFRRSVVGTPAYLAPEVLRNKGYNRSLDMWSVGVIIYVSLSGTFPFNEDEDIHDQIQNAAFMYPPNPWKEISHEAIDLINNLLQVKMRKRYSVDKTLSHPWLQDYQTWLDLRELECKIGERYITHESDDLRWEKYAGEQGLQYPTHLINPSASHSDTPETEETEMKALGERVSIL

[9] = target: T2, Serine/threonine-protein kinase D1 (Homo sapiens); settings: at 1 µM
[10] = target: T3, Serine/threonine-protein kinase D2 (Homo sapiens) (UniProt Q9BZL6); settings: at 0.1 µM
T3 sequence (whole entry): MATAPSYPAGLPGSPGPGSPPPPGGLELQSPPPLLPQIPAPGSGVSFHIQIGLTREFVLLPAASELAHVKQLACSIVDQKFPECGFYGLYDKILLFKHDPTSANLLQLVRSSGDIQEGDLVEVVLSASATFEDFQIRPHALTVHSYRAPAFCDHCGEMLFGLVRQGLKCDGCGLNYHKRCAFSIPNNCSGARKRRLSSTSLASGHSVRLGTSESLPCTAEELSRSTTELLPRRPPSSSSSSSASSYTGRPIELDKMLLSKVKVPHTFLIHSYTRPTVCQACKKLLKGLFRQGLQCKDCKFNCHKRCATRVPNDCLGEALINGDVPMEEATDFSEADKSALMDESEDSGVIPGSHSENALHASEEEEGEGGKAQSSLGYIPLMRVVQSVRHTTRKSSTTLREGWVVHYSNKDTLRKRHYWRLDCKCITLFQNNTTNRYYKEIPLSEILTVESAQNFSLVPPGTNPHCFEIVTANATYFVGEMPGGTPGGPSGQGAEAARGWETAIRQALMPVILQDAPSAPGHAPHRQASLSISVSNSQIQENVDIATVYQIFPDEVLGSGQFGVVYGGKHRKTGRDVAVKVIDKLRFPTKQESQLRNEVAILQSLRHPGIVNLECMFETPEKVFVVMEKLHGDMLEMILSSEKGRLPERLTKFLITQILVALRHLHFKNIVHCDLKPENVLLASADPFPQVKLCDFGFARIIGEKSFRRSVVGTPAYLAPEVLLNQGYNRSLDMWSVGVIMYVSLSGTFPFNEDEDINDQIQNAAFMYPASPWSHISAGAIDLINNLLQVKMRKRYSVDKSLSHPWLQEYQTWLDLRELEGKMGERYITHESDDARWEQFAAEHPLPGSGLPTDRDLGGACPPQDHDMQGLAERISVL

[11] = target: T3, Serine/threonine-protein kinase D2 (Homo sapiens); settings: at 1 µM
[12] = target: T4, Serine/threonine-protein kinase D3 (Homo sapiens) (UniProt O94806); settings: at 0.1 µM
T4 sequence (whole entry): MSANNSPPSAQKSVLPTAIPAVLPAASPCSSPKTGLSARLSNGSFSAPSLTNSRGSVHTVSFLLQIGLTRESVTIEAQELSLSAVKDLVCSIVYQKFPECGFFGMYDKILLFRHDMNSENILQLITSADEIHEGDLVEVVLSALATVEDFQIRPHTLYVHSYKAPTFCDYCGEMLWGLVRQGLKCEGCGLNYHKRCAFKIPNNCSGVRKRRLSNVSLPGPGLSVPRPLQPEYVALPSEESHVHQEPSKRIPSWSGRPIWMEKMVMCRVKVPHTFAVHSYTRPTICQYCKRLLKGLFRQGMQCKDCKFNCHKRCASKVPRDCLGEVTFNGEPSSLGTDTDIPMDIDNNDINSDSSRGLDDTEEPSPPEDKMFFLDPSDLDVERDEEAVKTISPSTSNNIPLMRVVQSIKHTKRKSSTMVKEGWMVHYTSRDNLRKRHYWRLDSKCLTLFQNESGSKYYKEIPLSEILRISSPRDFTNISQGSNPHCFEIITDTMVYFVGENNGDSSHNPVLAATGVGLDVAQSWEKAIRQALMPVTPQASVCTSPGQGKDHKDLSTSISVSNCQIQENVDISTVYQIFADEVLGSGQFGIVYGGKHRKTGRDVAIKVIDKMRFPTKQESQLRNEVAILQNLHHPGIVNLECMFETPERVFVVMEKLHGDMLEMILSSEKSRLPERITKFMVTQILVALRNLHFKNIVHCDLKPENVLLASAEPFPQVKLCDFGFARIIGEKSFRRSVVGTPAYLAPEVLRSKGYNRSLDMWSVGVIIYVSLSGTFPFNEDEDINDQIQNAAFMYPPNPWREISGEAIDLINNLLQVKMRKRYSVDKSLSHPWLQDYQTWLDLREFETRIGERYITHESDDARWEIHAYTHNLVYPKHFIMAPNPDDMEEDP

[13] = target: T4, Serine/threonine-protein kinase D3 (Homo sapiens); settings: at 1 µM
[14] = target: T5, cGMP-dependent protein kinase 1 (Homo sapiens) (UniProt Q13976); settings: at 0.1 µM
T5 sequence (whole entry): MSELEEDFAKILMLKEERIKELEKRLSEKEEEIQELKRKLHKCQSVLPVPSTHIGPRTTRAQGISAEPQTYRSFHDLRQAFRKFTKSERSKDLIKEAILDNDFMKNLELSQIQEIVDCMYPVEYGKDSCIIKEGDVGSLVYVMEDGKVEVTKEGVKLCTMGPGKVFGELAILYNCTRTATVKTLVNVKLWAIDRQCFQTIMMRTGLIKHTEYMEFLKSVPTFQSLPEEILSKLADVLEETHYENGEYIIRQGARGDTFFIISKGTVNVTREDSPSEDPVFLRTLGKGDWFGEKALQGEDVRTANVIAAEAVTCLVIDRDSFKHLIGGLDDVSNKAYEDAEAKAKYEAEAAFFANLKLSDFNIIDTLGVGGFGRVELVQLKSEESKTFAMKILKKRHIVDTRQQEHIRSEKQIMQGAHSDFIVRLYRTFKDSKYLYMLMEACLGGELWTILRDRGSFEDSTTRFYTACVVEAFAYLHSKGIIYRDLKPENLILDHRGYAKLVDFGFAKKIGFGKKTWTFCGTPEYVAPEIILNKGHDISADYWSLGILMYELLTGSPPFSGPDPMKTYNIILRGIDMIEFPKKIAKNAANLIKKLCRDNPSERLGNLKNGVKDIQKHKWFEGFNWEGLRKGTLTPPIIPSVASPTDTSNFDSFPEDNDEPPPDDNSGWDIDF

[15] = target: T5, cGMP-dependent protein kinase 1 (Homo sapiens); settings: at 1 µM
[16] = target: T6, cGMP-dependent protein kinase 2 (Homo sapiens) (UniProt Q13237); settings: at 0.1 µM
T6 sequence (whole entry): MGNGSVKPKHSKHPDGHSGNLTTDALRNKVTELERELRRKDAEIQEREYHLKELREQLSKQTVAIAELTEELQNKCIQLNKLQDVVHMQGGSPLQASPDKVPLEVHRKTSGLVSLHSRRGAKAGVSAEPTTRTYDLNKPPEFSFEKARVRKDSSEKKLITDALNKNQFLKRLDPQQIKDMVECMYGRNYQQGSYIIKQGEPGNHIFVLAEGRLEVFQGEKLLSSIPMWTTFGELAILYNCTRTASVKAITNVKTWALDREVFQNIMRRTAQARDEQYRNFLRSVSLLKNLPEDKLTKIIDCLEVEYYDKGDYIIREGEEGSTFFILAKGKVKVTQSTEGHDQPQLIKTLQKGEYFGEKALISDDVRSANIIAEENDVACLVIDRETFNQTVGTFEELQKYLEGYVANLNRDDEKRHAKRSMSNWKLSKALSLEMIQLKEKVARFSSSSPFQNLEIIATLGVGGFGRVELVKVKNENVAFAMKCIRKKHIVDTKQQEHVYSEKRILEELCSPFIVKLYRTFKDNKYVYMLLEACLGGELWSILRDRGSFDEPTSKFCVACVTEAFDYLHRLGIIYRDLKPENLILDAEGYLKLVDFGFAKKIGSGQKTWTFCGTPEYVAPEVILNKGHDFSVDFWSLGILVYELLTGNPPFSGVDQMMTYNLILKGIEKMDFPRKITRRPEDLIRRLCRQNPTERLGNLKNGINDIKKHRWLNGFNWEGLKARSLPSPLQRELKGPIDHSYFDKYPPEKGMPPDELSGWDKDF

[17] = target: T6, cGMP-dependent protein kinase 2 (Homo sapiens); settings: at 1 µM
[18] = target: T7, cAMP-dependent protein kinase catalytic subunit PRKX (Homo sapiens) (UniProt P51817); settings: at 0.1 µM
T7 sequence (whole entry): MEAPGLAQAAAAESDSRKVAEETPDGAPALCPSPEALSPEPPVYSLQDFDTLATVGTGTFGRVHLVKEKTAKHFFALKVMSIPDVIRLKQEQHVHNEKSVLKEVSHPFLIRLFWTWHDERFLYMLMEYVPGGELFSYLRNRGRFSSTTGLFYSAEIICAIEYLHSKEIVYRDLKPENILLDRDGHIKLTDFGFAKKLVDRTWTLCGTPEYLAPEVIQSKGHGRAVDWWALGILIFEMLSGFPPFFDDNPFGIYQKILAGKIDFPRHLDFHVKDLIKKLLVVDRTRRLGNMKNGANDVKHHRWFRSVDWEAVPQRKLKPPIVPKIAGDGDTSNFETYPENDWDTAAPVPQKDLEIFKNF

[19] = target: T7, cAMP-dependent protein kinase catalytic subunit PRKX (Homo sapiens); settings: at 1 µM
[20] = target: Rho-associated protein kinase 1 (Homo sapiens) (UniProt Q13464); settings: at 0.1 µM;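 also: values are mean percent inhibition of ROCK1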
Rho-associated protein kinase 1 (Homo sapiens), sequence (Q13464 2-1354 limits assumed): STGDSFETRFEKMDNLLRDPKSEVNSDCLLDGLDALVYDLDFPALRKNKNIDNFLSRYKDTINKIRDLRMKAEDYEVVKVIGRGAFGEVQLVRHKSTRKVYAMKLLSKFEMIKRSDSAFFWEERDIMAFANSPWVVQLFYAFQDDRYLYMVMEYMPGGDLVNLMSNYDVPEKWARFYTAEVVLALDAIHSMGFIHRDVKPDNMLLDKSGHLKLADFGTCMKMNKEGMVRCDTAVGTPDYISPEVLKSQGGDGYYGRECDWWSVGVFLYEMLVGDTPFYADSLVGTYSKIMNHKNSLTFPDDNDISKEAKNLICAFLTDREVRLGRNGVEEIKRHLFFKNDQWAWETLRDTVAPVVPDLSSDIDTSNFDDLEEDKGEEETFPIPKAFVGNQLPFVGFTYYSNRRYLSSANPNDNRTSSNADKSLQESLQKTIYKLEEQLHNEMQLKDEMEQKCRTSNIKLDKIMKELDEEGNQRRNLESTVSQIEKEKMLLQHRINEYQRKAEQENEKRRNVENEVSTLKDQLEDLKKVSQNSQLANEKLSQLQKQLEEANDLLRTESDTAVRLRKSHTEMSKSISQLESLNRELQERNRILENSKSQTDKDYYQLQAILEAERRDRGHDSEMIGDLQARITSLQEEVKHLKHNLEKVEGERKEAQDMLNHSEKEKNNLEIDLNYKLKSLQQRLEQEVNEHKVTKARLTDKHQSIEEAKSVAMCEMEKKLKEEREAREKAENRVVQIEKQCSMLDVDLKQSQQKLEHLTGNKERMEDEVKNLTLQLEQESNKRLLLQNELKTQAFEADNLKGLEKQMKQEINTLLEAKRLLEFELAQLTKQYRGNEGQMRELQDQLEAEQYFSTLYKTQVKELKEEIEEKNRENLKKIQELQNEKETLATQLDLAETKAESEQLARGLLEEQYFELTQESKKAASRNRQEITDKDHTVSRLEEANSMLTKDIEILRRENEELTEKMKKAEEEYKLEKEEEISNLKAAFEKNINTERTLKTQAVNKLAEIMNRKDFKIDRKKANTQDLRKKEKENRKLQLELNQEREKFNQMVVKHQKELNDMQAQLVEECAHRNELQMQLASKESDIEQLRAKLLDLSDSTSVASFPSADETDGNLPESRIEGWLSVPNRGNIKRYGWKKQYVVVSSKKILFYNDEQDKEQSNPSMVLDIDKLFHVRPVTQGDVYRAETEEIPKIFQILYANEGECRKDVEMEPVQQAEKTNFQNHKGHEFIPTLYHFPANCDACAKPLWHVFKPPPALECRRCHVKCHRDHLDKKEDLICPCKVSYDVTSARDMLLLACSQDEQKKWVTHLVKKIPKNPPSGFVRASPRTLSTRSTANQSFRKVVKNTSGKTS

| SMILES | inhibition [1] | inhibition [2] | inhibition [3] | inhibition [4] | inhibition [5] | inhibition [6] | inhibition [7] | inhibition [8] | inhibition [9] | inhibition [10] | inhibition [11] | inhibition [12] | inhibition [13] | inhibition [14] | inhibition [15] | inhibition [16] | inhibition [17] | inhibition [18] | inhibition [19] | inhibition [20] |
| --- | --- | --- | --- | --- | --- | --- | --- | --- | --- | --- | --- | --- | --- | --- | --- | --- | --- | --- | --- | --- |
| N#Cc1ccc2c(-c3ccnc(NC4CC4)n3)c(-c3ccc(F)cc3)nn2c1 | 1.83% | 0.18% | 0.6% | 1.35% | 1.42% | 1.33% | 4.8% | 5.97% | 40% | 5.96% | 44.2% | 6.5% | 41.7% | 1.2% | -0.35% | 0.69% | -1.36% | 1.65% | 0.23% | 0.62% |
| Cn1c(-c2nonc2N)nc2cnccc21 | 2.78% | 1.03% | 3.76% | 1.13% | 3.08% | 1.16% | 5.62% | 3.06% | 14.8% | 2.42% | 10.4% | 2.73% | 8.54% | 3.02% | 15% | 6.01% | 38.7% | 2.45% | 6.56% | 10.8% |
| Fc1ccc(Nc2nccc(-c3c(-c4ccc(C(F)(F)F)cc4)nn4ncccc34)n2)cc1F | 4.39% | 0.34% | 3.68% | 1.71% | 0.47% | 0.7% | 0.3% | 3.32% | 5.39% | 3.45% | 3.98% | 5.05% | 4.35% | 2.4% | 3.28% | 0.92% | 2.82% | 0.62% | -1.3% | 0.45% |
